Measurements published in the supplement of paper PMC11417369.
The full ranking holds about 25,000 sequences; the median of “ln(normalized median fluorescence intensity)” is about 9.7, and the highest 2% start at about 11. Only a selection was taken, and the highest values are over-represented in it overall.

Test system: PfAP2-HC AP2 domain (GST-tagged)
Assay: gcPBM binding intensity (ln(normalized median fluorescence intensity)); higher = stronger DNA binding
How it was run: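 Probes on an Agilent 4 × 180k array were primer-extended, double-stranded and 36 bp long, taken from intergenic genomic regions, with negative controls added. GST-tagged P. falciparum DNA-binding domains from E. coli, about 25 μg on average, were applied to the array for 1 h in 1× PBS containing 1% milk, 0.2 mg/ml BSA, 0.5% salmon testes DNA and 0.03% Triton X-100. Binding intensity, obtained after Alexa488 anti-GST antibody detection and a 488 nm scan, is the highest Masliner-normalised natural-log median intensity across replicate spots of either probe orientation.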

| Sequence | gcPBM binding intensity (ln) |
| --- | --- |
| CACAGACACGGACACACACACACACCGATATATATA [CACACA_site4353] | 11.2 |
| AAAATTTATGGAAGGTGTACTGTTAATTATGTATAT [XGTACX_site6446] | 9.74 |
| AAGAAAAAAAAAATTACACACTGCGCAGATACACAA [CACACA_site1289] | 9.86 |
| ATAATGTAAAATAAATGTACGCAATATATAAAAAAT [XGTACX_site5747] | 10.1 |
| ATTAATATATTTACCACACACCCATTTCGATTTTAT [CACACA_site3605] | 10.3 |
| TCATTCATAAAAATAACACACAAAAAAAAAAAAAAA [CACACA_site1800] | 9.62 |
| TCATAAAGAACAAAGTGTACCTATATATTACATACA [XGTACX_site7595] | 9.59 |
| AATTTAACCACTAAAAGTACACACATATATACATAT [XGTACX_site8352] | 10.1 |
| TATATATATATATATACACACACACCCATATATATA [CACACA_site8812] | 10.3 |
| ATTGTCAAAACACGCACACACATATACATAATAACA [CACACA_site1742] | 11.1 |
| TTTTTTTATATTTTTAGTACACATTGGTATATATAT [XGTACX_site4114] | 9.78 |
| ATAATTAACAAATACACACACACACGCCCACAAAAA [CACACA_site6389] | 11.6 |
| TAAATAAATTTATACACACACACACCCATATATATA [CACACA_site849] | 10.9 |
| ATTTATTTATATTTAGTGCAATACTATTTTTAAATA [GTGCAC_site9886] | 9.48 |
| AAAACTATAAAAATTTTACACACTGTTTTTAAATAA [CACACA_site3667] | 9.57 |
| ATTAAAATATAAGTCACACATATATATATATATATA [CACACA_site6145] | 9.51 |
| AAAAAATACAAACACACACACACACCCATATATATA [CACACA_site3560] | 11 |
| CACAAACAAAGACACACACACACACGCACAAAAATG [CACACA_site7193] | 10.7 |
| CAATGTTGTACATACACACACACAAAAAAAAAATAA [CACACA_site2407] | 11.4 |
| AAAGTTACATTCGACACACACATAACAACTAAATAA [CACACA_site3419] | 10.1 |
| TTTAAATAAAAATGGAGTACTCTAAAAAAAAAAAAA [XGTACX_site1233] | 9.37 |
| CACCCATAAATATACACACGCACAACACAAAATAAA [CACACA_site2903] | 10.7 |
| AATAATAAATCAAACTGTACATATATTTTCAATCTA [XGTACX_site3344] | 9.61 |

| Sequence | gcPBM binding intensity (ln) |
| --- | --- |
| AAAAAACACAGACATACACACAAAAAGGTTATAAAT [CACACA_site4222] | 10.2 |
| AATATATAGAGAGATATGCACACTGTATGAATGCAC [CACACA_site2677] | 9.78 |
| TAAATACAGACATACACACATACACCCACATATATA [CACACA_site547] | 10.3 |
| TTTTTCATAAATATATGTACATATATTTTATATAAC [XGTACX_site3402] | 9.66 |
| CTTATATTAAGTATTACACACATATATATAAATGCA [CACACA_site4581] | 9.65 |
| AATAAATATATATACACACCCATATATATATATATA [CACACA_site2595] | 9.63 |
| TATATATAACTTTATTGTACAAAATATTATGTATTC [XGTACX_site981] | 9.66 |
| AGAGCATAATAAAACACACACATACATACCTATATA [CACACA_site6566] | 10.9 |
| ACATATATATATATATATATATATATATATAGATAG [CACACA_negctrl_site783] | 9.92 |
| AAGGAAATATAATATACACACATAAGTGTACTTCTA [CACACA_site6079] | 9.81 |
| TATATAACTAAAATAACACACATATATAAAAATATA [CACACA_site7416] | 9.88 |
| ATCTTTTATATATTCACACATAAAATTATACAGATA [CACACA_site5277] | 9.46 |
| TACACATACCCATACACACGCATAGAAACATACGAA [CACACA_site5212] | 10.2 |
| TTTTACTTAAGACACACACACACAAAAAAAAAAAAA [CACACA_site6573] | 10.8 |
| TGAATATTTCTATATACACACATATATATATATATA [CACACA_site3451] | 9.74 |
| AAAAAAAAAACACGCGCACACACACCCACCCACCCA [CACACA_site8689] | 10.9 |
| ATACAATACAAAAACACACACAAAAAAAGAAAAGGA [CACACA_site2156] | 10.4 |
| TTTCCAAATTGTTGACGGACACTCACGAATAGTTAT [XGTACX_site5720] | 9.63 |
| TTCAAATATAAATACACACACATAGCTACAAAATAA [CACACA_site4172] | 11 |
| AAAGATGATAAAATATGTACACACAGTTTATACATT [XGTACX_site8703] | 9.95 |
| AATAAACATAAATAAAAATTATAAAATATATATATG [CACACA_negctrl_site1709] | 9.75 |
| TATATATAGAAACACACACACATATATATATATATT [CACACA_site4115] | 10.5 |
| ATAAATAAAGGACACACACACACACTAATAAAAAAA [CACACA_site8840] | 11.4 |

| Sequence | gcPBM binding intensity (ln) |
| --- | --- |
| ATAAGCATCTTTTGTGTGCACATAACAAAAAAAAAA | 9.85 |
| ATTTCATACAGACACACACACAAACAAACATATATA [CACACA_site979] | 11.2 |
| TATACACGCGGACACACACACACACGCAAAAAAAAA [CACACA_site6377] | 10.5 |
| TTATGATGGTCTTTATAAGGGCACATTAAATTCGGC [TGCATGCA_negctrl_site166] | 9.35 |
| TTTTTTTCTTTATTAGCACACATAATATTATATATG [CACACA_site8841] | 9.79 |
| TATAAAAAAAAAAAAAAAAAAAAAAATATATATATA [CACACA_negctrl_site817] | 9.34 |
| TGAACATACATCAAAAGTACAAACTCGCATGTTATA [XGTACX_site3320] | 9.67 |
| TAAATTAAAAAAAATACACACACACCGACACATATA [CACACA_site9084] | 10.6 |
| AATTAACAAAAACACACACACACACCGACAAAAAAA [CACACA_site4444] | 10.9 |
| ACTTTTTAATATTTTAGTACACAGTAATTCTTACTA [XGTACX_site1425] | 9.75 |
| TAATTTTTGAAACACACACACATATATATATATATA [CACACA_site94] | 10.5 |
| ATGTGTATATGTTAATGTACAAATTTTGAAAATGCC [XGTACX_site2685] | 9.86 |
| TCAAAGCACAGATACACACACATATATATATATATA [CACACA_site287] | 10.1 |
| TAAGAAAAATATATATGTACACATATATATATATAT [XGTACX_site8542] | 9.61 |
| ATATATAGGTTCCCTTTTCTTTTTTTTTTTTTTTTT [CACACA_negctrl_site1159] | 9.39 |
| AAACCAAGGCACAATAATTAAATAAATAAAATCATG [GTGCAC_negctrl_site574] | 9.58 |
| AGGTGATTAATATATACACACATACATATATATATA [CACACA_site8913] | 10 |
| ATTTCATAAATTAAACGTACATAATACACACACATG [XGTACX_site4155] | 11 |
| TACAATACCGTACAGGTGCAACTAGCCAAAAAAAAG | 9.75 |
| AAAAAAAGAAAAAAAACACACACAAATATAAATAAA [CACACA_site8309] | 10.9 |
| CACGCATACAGACACACACACACACGGATATAAATA [CACACA_site6445] | 11.6 |
| AAATAAAACAGACACACACACACATACACAAAAAAA [CACACA_site7753] | 10.9 |
| GGATATTCATTAACCACACACACAAAAAAAATAAAA [CACACA_site3800] | 11.2 |

| Sequence | gcPBM binding intensity (ln) |
| --- | --- |
| AAATATATTTTTTTTTGTACTCAAAAAGAAAAAAAA [XGTACX_site8540] | 9.05 |
| AAAACAAAAGAATTCACACATATATATATATATATA [CACACA_site4777] | 10.2 |
| AAAAAGAAAAAAAACACACACAAATATAAATAAATA [CACACA_site1183] | 10.2 |
| TAAAATTTTTTTGTTTGTACATATATATATATAATA [XGTACX_site5609] | 9.53 |
| AATATAAATAAAAACACACACACACCGATATATATA [CACACA_site5283] | 10.8 |
| AGAGATATAAGAAAAGCACACACACCCAAAAAAAAA [CACACA_site8917] | 10.5 |
| AAAATATGTATGTAAAGTACTAATATACAAATTTTT [XGTACX_site5186] | 9.62 |
| CAAAAGGATATGCACACACACACACGGATATTTATA [CACACA_site7099] | 11.4 |
| AAAGAAAGAAAACACACACACATATATATATATCAA [CACACA_site3743] | 10.9 |
| CATACACCCGGACACACACACACACCCATATATAAT [CACACA_site4494] | 10.5 |
| TCAAGTTTATATTAACTATTTATGAAAAAAAAAAGA [CACACA_negctrl_site902] | 9.38 |
| TAGTAAAAGATATACACACACCAAAAAATATAATTA [CACACA_site7142] | 10.5 |
| TTCATATATTTTAAAGCATGCATTCATCTTATAGTT [TGCATGCA_site800] | 9.71 |
| AAAGATAAAAAAAGTACACACACACCGATATATATA [CACACA_site9006] | 10.6 |
| TATAGATACATATACACACACACACCGACATATATA [CACACA_site9138] | 10.8 |
| AAAAAAAATAAACACACACACATACCCATAAATATA [CACACA_site5980] | 10.4 |
| ATAGAAATATATATATGTACATATAGATAAATCTAT [XGTACX_site7833] | 9.75 |
| CACCCACTAATAAACACACACATATATATATATATA [CACACA_site389] | 10.4 |
| AAAGAAAGAAAGAATACACACACACCGATATATATA [CACACA_site9246] | 10.3 |
| AATCACAACAGACACACACACAAAAAAAAAAAAAAA [CACACA_site1442] | 10.1 |
